# Source: PubChem (several laboratories)
# esBAF inh: SWI/SNF esBAF complex inhibition | mouse ES cells, Bmi1-luciferase knock-in reporter, 24 h; 100% = twice the neutral-well signal | reporter increase, % at 12.5 µM | 350,000 compounds, 2% hits; in the data active = activation above about 40%; inconclusive = no clear call, values can overlap the other calls;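 also: 0% = median of the plate's neutral control wells and 100% = double that signal; a rise in the Bmi1 reporter signal indicates esBAF inhibition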
# CDK5 inh: inhibitors of human CDK5/p35 kinase; Q00535+Q15078; Recombinant CDK5/p35, ADP-Glo luminescence, 60 min; inhibition, % at 10 µM; 330,000 compounds, 0.01% hits;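 active = highest replicate inhibition of at least 50% and at least 75% of replicates reaching 50%; inconclusive = only one of the two criteria met; inactive = both criteria failed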;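 also: plate controls were DMSO neutral control for no effect and GW8510 at 10 µM for full effect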
# Rtt109 Vps75: inhibitors of Candida albicans Rtt109/Vps75 histone acetyltransferase. purified Rtt109/Vps75, ThioGlo CoA-SH fluorescence, 4 h. inhibition, % at 34.9 µM. 330,000 compounds, 0.16% hits. AID 540336;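 active = inhibition of at least 50% in every replicate; inconclusive = best replicate reaches 50% inhibition but some replicates fall short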
# Target sequence (Q5AAJ8 whole entry, looked up): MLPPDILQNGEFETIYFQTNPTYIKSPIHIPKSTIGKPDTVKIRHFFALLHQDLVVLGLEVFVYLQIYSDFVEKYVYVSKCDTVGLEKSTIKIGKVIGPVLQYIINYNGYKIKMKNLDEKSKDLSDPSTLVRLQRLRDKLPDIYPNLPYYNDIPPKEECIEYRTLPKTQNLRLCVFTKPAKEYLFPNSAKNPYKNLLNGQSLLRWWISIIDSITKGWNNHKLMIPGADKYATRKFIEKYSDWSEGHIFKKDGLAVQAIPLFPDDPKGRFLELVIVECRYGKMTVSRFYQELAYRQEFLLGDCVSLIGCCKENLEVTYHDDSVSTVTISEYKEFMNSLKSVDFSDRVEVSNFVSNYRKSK
# dFosB act-1: enhances mouse delta FosB homodimer DNA binding. P13346. purified delta FosB, TAMRA-CDK5 oligo fluorescence polarization; percent of positive-control signal above neutral wells. activation, % at 25 µM. 340,000 compounds, 0.99% hits. AID 493131;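 active = mean activation above about 17%, with every replicate also reaching it, limit read from the data, passing the limit was not always enough; inconclusive = only one of the two conditions met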
# DYRK1A inh: inhibitors of rat Dyrk1A kinase. Q63470. ADP-Glo luminescence, NFATc1 peptide. inhibition, % at 12.5 µM. 310,000 compounds, 0.43% hits. AID 504441; in the data active = inhibition above about 50%;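 also: plate controls were vehicle with enzyme for no effect and no enzyme for full effect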
# SMARCA2 activ: SMARCA2 function activation, primary screen; AID 652017; MG213 cells, MMTV-luciferase reporter, dexamethasone, overnight; 370,000 compounds, 1% hits; activation, % at 9.1 µM; in the data active = activation above about 7.8%;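 also: 0% = vehicle wells and 100% = reference activator wells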
# dFosB act-2: activators of mouse delta FosB homodimer DNA binding; shares compounds with dFosB act-1; purified delta FosB, TAMRA-CDK5 oligo fluorescence polarization; normalised: neutral wells 0, positive control 100; activation, % at 24.9 µM; 2,400 tested, under 10 active;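 active = highest replicate activation at or above 34% and every replicate reaching that threshold; inconclusive = meets only one of the two criteria; inactive = meets neither criterion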;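 also: higher polarization means more probe DNA bound by delta FosB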
# * hit, by the source's call; u = inconclusive; x = no result shown. Hits are enriched below; roughly 3.2% of the tested compounds scored in any of these assays.
SMILES,esBAF inh,CDK5 inh,Rtt109 Vps75,dFosB act-1,DYRK1A inh,SMARCA2 activ,dFosB act-2
O=C(NC1CCCC1)N[C@H]1CC[C@@H](CC(=O)N2CCOCC2)O[C@H]1CO,4,x,x,x,x,x,x
CCCCOc1nc(N2CCOCC2)nc(C)c1[N+](=O)[O-],x,2,0,-6,1,-2,x
Fc1ccc(-c2nc3c(Cl)cc(C(F)(F)F)cn3c2Cc2ccccc2)cc1,10,x,x,x,x,3,x
COc1ccc(/C=C(\C#N)C(=O)OCC(=O)NCc2ccccc2OC)cc1,x,1,-3,31*,-2,0,4
CC(=O)Nc1ccc(/C=C/c2nc(-c3ccccc3O)n[nH]2)cc1,73*,1,1,24*,2,2,2
C[C@@H]1CN([C@@H](C)CO)C(=O)c2cc(NC(=O)CCCN(C)C)ccc2O[C@H]1CN(C)Cc1ccc(-c2ccccc2)cc1,-7,x,x,x,x,x,x
Cn1c(SCC(=O)N2CCN(c3ccccc3)CC2)nnc1-c1c[nH]c2ccccc12,-2,-2,-2,-8,1,-1,x
Cc1cc(O)c(-c2n[nH]c3c2C(c2cccc(O)c2)N(Cc2cccnc2)C3=O)cc1Cl (centres undefined),1,-1,5,23*,-1,-3,2
C[C@@H]1CCCCO[C@H](CN(C)C(=O)Cc2ccccc2)[C@@H](C)CN([C@H](C)CO)C(=O)c2cc(NC(=O)c3ccccc3)ccc2O1,0,x,x,x,x,x,x
O=C(Cn1nc(C(=O)O)c2ccccc2c1=O)Nc1nc(-c2ccccc2)cs1,22,-1,-8,69*,11,-3,-2
CC(=O)Nc1ccc(N2C(=O)c3ccc(C(=O)Nc4nnc(SCc5ccc(F)cc5)s4)cc3C2=O)cc1,-6,0,-1,56*,-2,-1,2
Cc1cc(Br)ccc1SCC(=O)OC/C(O)=C(\C#N)c1nc2ccccc2[nH]1,x,0,3,52*,1,1,4
CC(C)(C)OC(=O)NCc1ccc(NC(=O)c2nc[nH]c2C(=O)NCCNC(=O)c2[nH]cnc2C(=O)Nc2ccc(CNC(=O)OC(C)(C)C)cc2)cc1,5,0,-4,40*,2,x,2
COC(=O)C1CCN(C(=O)c2ccc3nc(-c4cccc(OC)c4)oc3c2)CC1,x,1,-12,-27,5,3,x
CCCN(C)C[C@H]1OCCCC[C@@H](C)Oc2ccc(NC(=O)Nc3ccc(OC)cc3)cc2C(=O)N([C@H](C)CO)C[C@@H]1C,-5,x,x,x,x,x,x
CCOc1ccc(CCN2C(=S)N([C@@H](CC(C)C)CN3CCCC3CN3C(=S)NC[C@@H]3Cc3ccc(O)cc3)C[C@@H]2Cc2ccccc2)cc1 (some centres undefined),7,-7,3,65*,x,4,4
CC(=O)C1=C(O)C(=O)N(c2ccc(Br)cc2)C1c1ccc(Cl)cc1 (centres undefined),2,0,9,-8,-5,-1,x
COCCCNC(=O)Cn1nnc(-c2ccc(NC(=O)c3ccc(F)cc3)cc2)n1,-2,-4,0,35*,5,-3,8
COc1ccc(NC(=O)Nc2ccc3c(c2)C(=O)N([C@H](C)CO)C[C@H](C)[C@H](CN(C)C(=O)Nc2ccc4c(c2)OCO4)OCCCC[C@H](C)O3)cc1,-1,x,x,x,x,x,x
C=CCn1c(=NC(=O)c2sc3ccccc3c2Cl)sc2cc(S(N)(=O)=O)ccc21,x,1,2,-3,11,x,x
O=C(C[C@H]1CC[C@H]2[C@@H](COC[C@@H](O)CN2Cc2ccccc2)O1)NCCCN1CCOCC1,-2,x,x,x,x,x,x
CC(C)C[C@@H](CN1CCC[C@@H]1CN1C(=O)C(=O)NC[C@@H]1Cc1ccccc1)N1C[C@H](Cc2ccccc2)N(CC2CCCCCC2)C(=O)C1=O,2,1,3,35*,x,-5,5
O=C(CCCOc1ccccc1)Nc1ccccc1C(F)(F)F,6,1,-3,-4,-7,-1,x
O=C(OCC(=O)N1CCc2ccccc21)c1n[nH]c(=O)c2ccccc12,-3,0,-3,38*,x,2,-1
COC(=O)C1=C(COc2ccccc2)NC(=O)NC1c1ccc(Br)cc1 (centres undefined),-7,1,4,35*,46,-1,2
COc1ccc([N+](=O)[O-])cc1Nc1ncnc2ccccc12,-7,2,-14,38*,-3,0,2
CC(=O)N(C)C[C@H]1Oc2ncc(C#Cc3ccccc3)cc2C(=O)N([C@@H](C)CO)C[C@H]1C,-2,x,x,x,x,x,x
